Results on three compounds are retold here after PubChem BioAssay (Tox21).

Results filed as inconclusive are left out. The source made the active and inactive calls. Unless noted, calls come from the whole dose curve; as a rule, active = well fitted curve in the direction sought with a large enough effect in the repeat runs; inconclusive = weak or mixed curves; inactive = no such curve, though single readings can be large; an effect the other way counts as inactive or inconclusive.

Assay [1] can be described thus: qHTS assay to identify small molecule antagonists of the estrogen receptor alpha (ER-alpha) signaling pathway using the BG1 cell line in the presence of 0.1 nM 17-beta-estradiol - cell viability counter screen (AID 1259241). Note: nearly all actives have a fitted effect of over 40% in size. The conditions noted are these: VM7Luc4E2 (BG1) viability, CellTiter-Fluor protease, 22 h, 0.1 nM estradiol agonist added; series mostly up to 92.4 µM. Put shortly:
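Following 5 days in phenol red-free medium with charcoal-stripped serum, VM7Luc4E2 cells received test compounds alongside 0.1 nM 17beta-estradiol (final) at 37C for 22 hr. Live cells were then quantified via protease-substrate fluorescence.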

Assay [2] is described as follows: qHTS assay to identify small molecule antagonists of the androgen receptor (AR) signaling pathway using the MDA cell line in the presence of 0.5 nM R1881 - cell viability counter screen (AID 1259242). Note: nearly all actives have a fitted effect of over 45% in size. The following applies: MDA-kb2 viability, CellTiter-Fluor protease fluorescence, 16 h; series mostly up to 92.4 µM. Put shortly:
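Viability of MDA-kb2 cells was multiplexed with the luciferase AR readout; after 16 hr with compounds and R1881 at 0.5 nM final, CellTiter-Fluor fluorescence was recorded.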

Assay [3] is described as follows: qHTS assay to identify small molecule HDAC inhibitors (AID 1259364). Note: potency is the fitted concentration of half-maximal effect.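 Note: wild-type HCT-116 cells with endogenous class I/II HDAC activity; nearly all actives have a fitted effect of over 45% in size.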 The following applies: HCT-116 HDAC-Glo I/II luminescence, 2 h; series mostly up to 92.4 µM. The method, boiled down: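 Read-out: luminescence of HDAC-Glo I/II reagent, 30 min RT, reflecting class I/II deacetylase activity in whole HCT-116 cells pre-exposed 2 h to DMSO-dissolved compounds.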
Assay [4] in a line: qHTS assay to identify small molecule HDAC inhibitors - cell viability counter screen (AID 1259365). Note: nearly all actives have a fitted effect of over 50% in size. The conditions noted are these: HCT-116 viability, CellTiter-Glo ATP luminescence, 2 h; series mostly up to 92.4 µM. The method, boiled down:
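HCT-116 wild-type, overnight attachment; 2hr drug exposure, 37C; CellTiter-Glo luminescent ATP readout after 30min RT.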

Assay [5] is described as follows: qHTS assay to identify small molecule agonists of the sonic hedgehog signaling (Shh) pathway - cell viability counter screen (AID 1259366). Note: nearly all actives have a fitted effect of over 50% in size. Note: potency is the fitted concentration of half-maximal effect. The following applies: NIH/3T3 Gli1-Luc viability, CellTiter-Fluor, 24 h; series mostly up to 92.4 µM. The method, boiled down: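 Compounds in DMSO were pin-transferred onto 3T3 Gli1-Luc cells that had settled 4hr; plates then stood 24hr at 37C and 5% CO2. One hour before the end, CellTiter-Fluor was added and fluorescence recorded.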

Assay [6] can be described thus: qHTS assay to identify small molecule antagonists of the sonic hedgehog signaling (Shh) pathway - cell viability counter screen (AID 1259367). Note: nearly all actives have a fitted effect of over 55% in size. Note: potency is the fitted concentration of half-maximal effect. The following applies: NIH/3T3 Gli1-Luc viability, CellTiter-Fluor, 24 h; series mostly up to 92.4 µM. The method, boiled down: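 Cells: 3T3 Gli1-Luc, 2,000/well, 4 hr pre-incubation. Compounds in DMSO, then conditioned medium. Incubation 24 hr, 37C, 5% CO2. CellTiter-Fluor at 23 hr, 1 hr, fluorescence.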

Assay [7] can be described thus: qHTS assay to identify small molecule antagonists of the sonic hedgehog signaling (Shh) pathway (AID 1259369; calls by dose curve; note: nearly all actives have a fitted effect of over 45% in size). The conditions noted are these: NIH/3T3 Gli1-Luc reporter, Shh antagonist, luminescence 24 h; series mostly up to 92.4 µM. Put shortly: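 For antagonist detection, the reporter line received test compounds together with conditioned medium, incubated 24hr at 37 C, 5% CO2, then luminescence was recorded following 30min room-temperature luciferase reagent incubation.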

Assay [8] in a line: qHTS assay to identify small molecule agonists of the estrogen receptor beta (ER-beta) signaling pathway - cell viability counter screen (AID 1259380). Note: nearly all actives have a fitted effect of over 30% in size. The conditions noted are these: ER-beta-bla HEK293T viability, CellTiter-Glo luminescence, 16 h; series mostly up to 92.4 µM. Put shortly:
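CellTiter-Glo read, 30 min RT, same wells as bla assay; cells ER-beta-UAS-bla HEK293T; 16 hr compound, 37C; medium 2% charcoal-stripped FBS.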

A short description of assay [9]: qHTS assay to identify small molecule antagonists of the estrogen receptor beta (ER-beta) signaling pathway - cell viability counter screen (AID 1259382).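 Note: HEK293T cells carrying ER-beta-UAS-bla reporter stimulated with estradiol; nearly all actives have a fitted effect of over 55% in size.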 The conditions noted are these: ER-beta-UAS-bla HEK293T viability, CellTiter-Glo luminescence, 16 h; series mostly up to 92.4 µM. The method, boiled down: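 In this multiplexed counter screen, cells were seeded at 2,000 per well in medium with 2% charcoal-stripped FBS and incubated 6 hr before compound and 1nM final E2 were added. Sixteen hours later, ATP-based luminescence reported viability.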

Assay [10] in a line: qHTS assay to identify small molecule agonists or antagonists of the thyroid stimulating hormone receptor (TSHR) signaling pathway - wild type cell line counter screen (AID 1259384; calls by dose curve). The conditions noted are these: HEK293 wild type, cAMP HTRF counter-screen, hits give high values; series mostly up to 92.4 µM. Put shortly: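 Counter screen in untransfected Hek293: compounds (15-point titration, triplicate) plus phosphodiesterase inhibitor Ro20-1724 added after 18 h plating; 30 min RT. Intracellular cAMP via competitive d2/cryptate immunoassay, 1 h incubation.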

Assay [11] has as its target Thyrotropin receptor (Homo sapiens) (UniProt P16473). Put plainly: qHTS assay to identify small molecule antagonists of the thyroid stimulating hormone receptor (TSHR) signaling pathway (AID 1259385; calls by dose curve; note: nearly all actives have a fitted effect of over 20% in size). The following applies: TSHR-HEK293 cAMP HTRF, TSH-stimulated antagonist mode; series mostly up to 92.4 µM. Put shortly: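 Antagonist mode: compound-treated TSHR-expressing HEK293 cells were stimulated with 1.5 ng/mL TSH (final) in presence of Ro20-1724 for 30 min at RT. HTRF cAMP detection after 1 h; each compound tested at 15 concentrations, triplicate.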

Assay [12] has as its target Androgen receptor (Homo sapiens) (UniProt P10275). Put plainly: qHTS assay to identify small molecule antagonists of the androgen receptor (AR) signaling pathway using the MDA cell line in the presence of 0.5 nM R1881 (AID 1259243). Note: potency is the fitted concentration of half-maximal effect; nearly all actives have a fitted effect of over 50% in size. The following applies: MDA-kb2 MMTV-luciferase, R1881 0.5 nM, 16 h; series mostly up to 92.4 µM. Put shortly:
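Reporter cells cultured without CO2 receive test chemicals, then 0.5 nM R1881 final; after 16 hr at 37C, ONE-Glo is added and light output recorded.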

Assay [13] concerns the target Estrogen receptor (Homo sapiens) (UniProt P03372). Put plainly: qHTS assay to identify small molecule antagonists of the estrogen receptor alpha (ER-alpha) signaling pathway using the BG1 cell line in the presence of 0.1 nM 17-beta-estradiol (AID 1259244). Note: nearly all actives have a fitted effect of over 50% in size. The conditions noted are these: VM7Luc4E2 (BG1) ERE-luciferase, antagonist mode, 0.1 nM E2, 22 h; series mostly up to 92.4 µM. Put shortly: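 Estradiol at 0.1 nM (final) stimulates the endogenous ER-alpha of VM7Luc4E2 cells carrying an ERE-driven luciferase; compounds are co-incubated 22 h at 37C and luciferase output quantified by luminescence.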

A short description of assay [14]: qHTS assay to identify small molecule agonists of the sonic hedgehog signaling (Shh) pathway (AID 1259368; calls by dose curve;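 note: NIH/3T3-derived 3T3Gli1-Luc cells carrying a stable Gli1-driven firefly luciferase reporter; nearly all actives have a fitted effect of over 15% in size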). The following applies: NIH/3T3 Gli1-Luc reporter, luciferase, 24 h; series mostly up to 92.4 µM. The method, boiled down:
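A Gli1 transcriptional response element controlled firefly luciferase in 3T3Gli1-Luc cells. Compounds and a positive control were added 4 hr after plating, and cells were incubated a further 24 hr at 37 C before luminescence detection.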

The target of assay [15] is Estrogen receptor beta (Homo sapiens) (UniProt Q92731). Put plainly: qHTS assay to identify small molecule agonists of the estrogen receptor beta (ER-beta) signaling pathway (AID 1259377; active = well fitted activation curve with a large enough effect in the signal ratio in the repeat runs, not every such curve was filed as active; the % refers to the signal ratio). The conditions noted are these: ER-beta-UAS-bla HEK293T, beta-lactamase FRET ratio, 16 h; series mostly up to 92.4 µM. Put shortly: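 qHTS in ER-beta-UAS-bla HEK293T cells: 6 hr settling, then 16 hr compound at 37C, then LiveBLAzer substrate 2 h at RT before fluorescence reading.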

Assay [16] has the same target. Put plainly: qHTS assay to identify small molecule antagonists of the estrogen receptor beta (ER-beta) signaling pathway (AID 1259378; active = well fitted inhibition curve with a large enough effect in the signal ratio in the repeat runs, not every such curve was filed as active; the % refers to the signal ratio). The conditions noted are these: ER-beta-UAS-bla HEK293T, beta-lactamase FRET ratio, 16 h; series mostly up to 92.4 µM. The method, boiled down:
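Antagonist mode: compounds added to beta-lactamase reporter HEK293T ER-beta-UAS cells stimulated with E2 (1nM final), 16 hr at 37C. LiveBLAzer B/G FRET substrate, 2 hours room temperature, fluorescence read-out.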

Assay [17] has as its target Androgen receptor (Homo sapiens) (UniProt P10275). Put plainly: qHTS assay to identify small molecule agonists of the androgen receptor (AR) signaling pathway in the presence of an antagonist (AID 1259381; calls by dose curve; note: nearly all actives have a fitted effect of over 15% in size). The conditions noted are these: MDA-kb2 MMTV-luciferase, AR agonist + nilutamide, 16 h; series mostly up to 92.4 µM. Put shortly:
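Test compounds at 15 concentrations were incubated for 16hr with MDA-kb2 reporter cells in presence of 3.0uM nilutamide (final). Signal: ONE-Glo luciferase luminescence.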

Assay [18] addresses Estrogen receptor (Homo sapiens) (UniProt P03372). Put plainly: qHTS assay to identify small molecule agonists of the estrogen receptor alpha (ER-alpha) signaling pathway in the presence of an antagonist (AID 1259383; calls by dose curve; note: top concentration of the series differs between compounds; nearly all actives have a fitted effect of over 15% in size). The conditions noted are these: VM7Luc4E2 cells, ERE-luciferase, +ICI-182,780, 22 h; series mostly up to 92.4 µM. Put shortly: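 Stably transfected VM7Luc4E2 reporter cells, kept 5 days in charcoal-stripped serum, received ICI-182,780 at 10.0nM final before compound addition. Following 22hr incubation at 37C and 5% CO2, luciferase signal was read by luminescence.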

Assay [19] is described as follows: qHTS assay to identify small molecule agonists of the androgen receptor (AR) signaling pathway in the presence of an antagonist - cell viability counter screen (AID 1259379).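 Note: MDA-kb2 human breast cancer cells carrying an MMTV luciferase reporter; nearly all actives have a fitted effect of over 25% in size.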 The conditions noted are these: MDA-kb2 viability, CellTiter-Fluor, 16 h; series mostly up to 92.4 µM. The method, boiled down: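 Seed MDA-kb2 at 3,000 cells/well; incubate 5 hr, 37C, 0% CO2. Add nilutamide to 3.0uM final, then pin compounds at 15 concentrations. Incubate 16 hr. Add CellTiter-Fluor at 15 hr, read fluorescence after 1 hr.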

Chain of Estrogen receptor beta (Homo sapiens) (Q92731 whole entry, looked up): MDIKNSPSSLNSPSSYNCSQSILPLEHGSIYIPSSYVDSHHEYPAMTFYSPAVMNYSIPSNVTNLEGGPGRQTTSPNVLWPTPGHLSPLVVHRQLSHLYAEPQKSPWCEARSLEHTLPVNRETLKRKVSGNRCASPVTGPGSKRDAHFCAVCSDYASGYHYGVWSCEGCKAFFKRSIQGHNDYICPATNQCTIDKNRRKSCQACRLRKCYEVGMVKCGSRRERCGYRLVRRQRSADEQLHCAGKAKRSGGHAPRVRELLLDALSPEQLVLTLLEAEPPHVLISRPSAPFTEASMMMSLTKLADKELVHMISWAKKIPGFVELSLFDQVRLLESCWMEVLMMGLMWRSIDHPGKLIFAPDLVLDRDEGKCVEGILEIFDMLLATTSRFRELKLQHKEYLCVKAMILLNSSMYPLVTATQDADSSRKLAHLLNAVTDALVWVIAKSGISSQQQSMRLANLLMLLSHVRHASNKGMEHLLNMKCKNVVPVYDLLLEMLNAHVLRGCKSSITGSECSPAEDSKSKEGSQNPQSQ
Chain of Androgen receptor (Homo sapiens) (P10275 whole entry, looked up): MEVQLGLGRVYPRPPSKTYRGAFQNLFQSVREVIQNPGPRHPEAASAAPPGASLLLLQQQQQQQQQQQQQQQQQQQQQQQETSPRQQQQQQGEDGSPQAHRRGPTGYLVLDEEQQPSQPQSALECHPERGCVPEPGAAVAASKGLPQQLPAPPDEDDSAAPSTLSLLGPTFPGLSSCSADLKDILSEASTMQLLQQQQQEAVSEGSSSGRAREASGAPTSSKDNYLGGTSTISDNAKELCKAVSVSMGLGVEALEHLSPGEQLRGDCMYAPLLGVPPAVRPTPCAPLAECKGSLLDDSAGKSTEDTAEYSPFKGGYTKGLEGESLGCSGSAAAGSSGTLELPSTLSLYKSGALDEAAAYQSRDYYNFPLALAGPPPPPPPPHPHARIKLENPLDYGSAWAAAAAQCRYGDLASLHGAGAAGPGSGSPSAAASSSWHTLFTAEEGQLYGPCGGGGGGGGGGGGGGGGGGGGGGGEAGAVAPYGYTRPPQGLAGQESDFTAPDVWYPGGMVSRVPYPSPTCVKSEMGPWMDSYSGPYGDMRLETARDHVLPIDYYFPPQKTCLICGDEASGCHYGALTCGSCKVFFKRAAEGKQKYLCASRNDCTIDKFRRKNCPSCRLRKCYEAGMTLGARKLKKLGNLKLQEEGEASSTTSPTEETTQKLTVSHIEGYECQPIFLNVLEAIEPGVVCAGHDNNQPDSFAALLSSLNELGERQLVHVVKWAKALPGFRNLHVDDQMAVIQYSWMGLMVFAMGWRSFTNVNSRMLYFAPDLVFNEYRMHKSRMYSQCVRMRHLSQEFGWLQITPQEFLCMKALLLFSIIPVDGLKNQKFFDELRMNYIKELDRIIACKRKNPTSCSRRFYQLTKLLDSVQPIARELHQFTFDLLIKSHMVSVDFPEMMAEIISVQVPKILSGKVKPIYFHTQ
Chain of Estrogen receptor (Homo sapiens) (P03372 whole entry, looked up): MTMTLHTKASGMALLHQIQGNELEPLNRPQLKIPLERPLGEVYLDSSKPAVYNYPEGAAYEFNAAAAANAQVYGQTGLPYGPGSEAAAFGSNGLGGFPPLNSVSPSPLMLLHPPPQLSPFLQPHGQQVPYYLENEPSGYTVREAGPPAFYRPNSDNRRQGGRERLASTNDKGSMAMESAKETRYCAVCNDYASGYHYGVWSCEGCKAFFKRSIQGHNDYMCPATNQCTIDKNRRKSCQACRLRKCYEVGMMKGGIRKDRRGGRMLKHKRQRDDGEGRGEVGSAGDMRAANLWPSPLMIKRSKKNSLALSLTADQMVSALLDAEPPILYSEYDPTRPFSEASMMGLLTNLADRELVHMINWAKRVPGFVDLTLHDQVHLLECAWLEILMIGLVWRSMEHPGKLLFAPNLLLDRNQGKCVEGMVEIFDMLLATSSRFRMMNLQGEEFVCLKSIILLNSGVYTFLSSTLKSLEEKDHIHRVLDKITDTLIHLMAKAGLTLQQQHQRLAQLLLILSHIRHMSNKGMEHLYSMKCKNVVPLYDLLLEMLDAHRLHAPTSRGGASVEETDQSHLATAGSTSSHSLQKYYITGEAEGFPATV
Chain of Thyrotropin receptor (Homo sapiens) (P16473 whole entry, looked up): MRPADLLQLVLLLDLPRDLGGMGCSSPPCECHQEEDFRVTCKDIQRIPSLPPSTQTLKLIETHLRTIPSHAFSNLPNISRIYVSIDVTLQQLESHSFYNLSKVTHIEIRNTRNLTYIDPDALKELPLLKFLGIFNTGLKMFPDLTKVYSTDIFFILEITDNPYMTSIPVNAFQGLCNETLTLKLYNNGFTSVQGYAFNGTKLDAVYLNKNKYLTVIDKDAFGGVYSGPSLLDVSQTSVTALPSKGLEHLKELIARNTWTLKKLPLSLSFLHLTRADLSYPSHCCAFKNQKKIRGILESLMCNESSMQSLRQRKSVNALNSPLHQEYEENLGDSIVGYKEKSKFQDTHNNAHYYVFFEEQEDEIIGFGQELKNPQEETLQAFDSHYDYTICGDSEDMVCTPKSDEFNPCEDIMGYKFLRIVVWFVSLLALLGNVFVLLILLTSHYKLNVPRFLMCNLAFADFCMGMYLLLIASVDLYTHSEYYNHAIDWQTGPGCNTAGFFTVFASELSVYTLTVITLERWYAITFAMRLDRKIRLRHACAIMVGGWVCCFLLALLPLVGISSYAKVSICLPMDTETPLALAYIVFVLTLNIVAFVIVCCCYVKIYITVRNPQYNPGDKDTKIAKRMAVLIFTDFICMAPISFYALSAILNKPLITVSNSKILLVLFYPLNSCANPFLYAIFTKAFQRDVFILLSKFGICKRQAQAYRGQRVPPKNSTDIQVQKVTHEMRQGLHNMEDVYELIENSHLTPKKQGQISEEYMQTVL

Consider `Clc1ccccc1-c1nc(-c2ccncc2)no1`, for which the Potency result in assay [1], in assay [2], in [5], in [6], in assay [7] and in assay [8] was “inactive” in each case. The Potency result in assay [9] and in assay [11] was “inactive” each time. For the same compound, the Potency in assay [3] is 2.66 µM (active). In addition, the compound was called inactive in [4] and in assay [10].

In the case of `CCOc1cc(OCC)c(C(C)=O)cc1OCC`, the Potency entry in [2], in assay [13], in assay [3], in [14], in assay [15] and in assay [16] was “inactive” throughout. Moreover, the Potency entry in [17], in assay [9], in assay [18] and in [11] was “inactive” in each case. Besides, the values for the Potency in [12], in assay [5] and in [6] were 26.8 µM (active), 10.7 µM (active) and 8.48 µM (active), respectively. In addition, in [4], the result was inactive.

On to `CC/C=C/CCO`, for which the Potency entry in assay [1], in [2], in [3], in assay [5], in assay [14] and in assay [7] was “inactive” throughout. In addition, the Potency entry in assay [16], in assay [19], in [8] and in [9] was “inactive” in each case. In [4], the outcome was inactive.
